Consider 14 compounds from the supplement of paper PMC6522484.

± gives the standard deviation of the averaged measurements.

Assay [1] deals with DLD1. Description: cell viability (CellTiter-Glo) relative to plate median (fraction of plate median); higher = more viable cells. As to conditions: 5 µM; treatment time 24 h; reporter: 7TFP. The procedure, abridged:
(§1)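 On parallel plates, a Tecan F500 reader recorded either firefly luciferase or CellTiterGlo luminescence. The plates held colorectal cancer cells stably transduced with lentiviral TCF/Wnt firefly luciferase reporters (7TFP or TCF4/Wnt), seeded in 384-well format and treated 24 h later with library compounds at a final 5 µM for 24 h. Per-well signals were normalised to the plate median (webcellHTS2, additive, no log transformation), and two independent replicates were averaged.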

For assay [2], the system named is HCT116. Described as above. As to conditions: 5 µM; treatment time 24 h; reporter: TCF4/Wnt. The procedure, abridged:
as §1

In assay [3] the test system is SW480. The assay is described as above. The following applies: 5 µM; treatment time 24 h; reporter: 7TFP. The procedure, abridged: as §1
Assay [4] has as its system DLD1. Description: TCF/Wnt firefly luciferase reporter signal relative to plate median (fraction of plate median); higher = higher Wnt reporter signal. As to conditions: 5 µM; treatment time 24 h; reporter: 7TFP. The procedure, abridged: as §1
(In general: Reporter assays use an easily measured gene product as a stand-in for the process of interest.)

The test system of assay [5] is SW480. The assay is described as above. As to conditions: 5 µM; treatment time 24 h; reporter: 7TFP. The procedure, abridged: as §1

On to `CC1(C)O[C@@H]2C[C@H]3[C@@H]4CCC5=CC(=O)CC[C@]5(C)[C@@]4(F)[C@@H](O)C[C@]3(C)[C@]2(C(=O)CCl)O1`, for which the cell viability was determined as 0.921 ± 0.12 in assay [1], 0.925 ± 0.074 in assay [2] and 0.977 ± 0.061 in assay [3]. Besides, the “TCF/Wnt firefly luciferase reporter signal” value in assay [4] was determined as 0.927 ± 0.042; in assay [5], 1.01 ± 0.066.

For the compound `NC(Cn1ccc(=O)c(O)c1)C(=O)O` (stereo not given), the cell viability came out at 0.987 ± 0.076 in assay [1], 0.8415 ± 0.00071 in assay [2] and 0.989 ± 0.044 in assay [3]. Also, the “TCF/Wnt firefly luciferase reporter signal” value turned out to be 0.85 ± 0.016 in assay [4] and 0.947 ± 0.12 in assay [5].

Turning to `CC[C@H]1OC(=O)[C@H](C)[C@@H](O[C@H]2C[C@@](C)(OC)[C@@H](O)[C@H](C)O2)[C@H](C)[C@@H](O[C@@H]2O[C@H](C)C[C@H](N(C)C)[C@H]2O)[C@](C)(O)C[C@@H](C)C(=O)[C@H](C)[C@@H](O)[C@]1(C)O`, the results for the cell viability in assay [1], in assay [2] and in assay [3] were 1.01 ± 0.05, 0.986 ± 0.034 and 1 ± 0.028, respectively. Also, the “TCF/Wnt firefly luciferase reporter signal” value in assay [4] was 0.924 ± 0.09; in assay [5] it was 0.874 ± 0.051.

`C[C@]12CCC(=O)C=C1CC[C@@H]1[C@@H]2[C@@H](O)C[C@@]2(C)[C@H]1CC[C@]2(O)C(=O)COC(=O)CCC(=O)O`: the figures for the cell viability in assay [1], in assay [2] and in assay [3] were 1.07 ± 0.042, 1.11 and 1.03 ± 0.035, respectively. Further, the entries for the “TCF/Wnt firefly luciferase reporter signal” value in assay [4] and in assay [5] were 1.01 ± 0.02 and 1 ± 0.099, respectively.

Consider `CC(=O)/C(=C\c1ccccc1)CC(=O)O`, for which the cell viability is 0.984 ± 0.037 in assay [1], 1.03 ± 0.047 in assay [2] and 1 ± 0.05 in assay [3]. Besides, the entries for the “TCF/Wnt firefly luciferase reporter signal” value in assay [4] and in assay [5] were 0.894 ± 0.0085 and 0.996 ± 0.02, respectively.

As to `CC(=O)OCC(COC(C)=O)OC(C)=O`, the cell viability in assay [1] stood at 0.905 ± 0.08; in assay [2], 0.962 ± 0.082; in assay [3], 0.948 ± 0.0099. The “TCF/Wnt firefly luciferase reporter signal” value in assay [4] is 0.929 ± 0.079; in assay [5], 1 ± 0.011.

Regarding `CC(C)[C@@H](C)/C=C/[C@@H](C)[C@H]1CC[C@H]2C3=CCC4CC(=O)CC[C@]4(C)[C@H]3CC[C@]12C` (stereo not given in full), the cell viability in assay [1] was determined as 0.975 ± 0.078; in assay [2], 1.07 ± 0.05; in assay [3] it was 1.08. In addition, the entries for the “TCF/Wnt firefly luciferase reporter signal” value in assay [4] and in assay [5] were 1.06 ± 0.071 and 1.06 ± 0.021, respectively.

For the compound `NS(=O)(=O)c1cc2c(cc1C(F)(F)F)NCNS2(=O)=O`, the cell viability in assay [1] amounted to 1.02 ± 0.17; in assay [2] it was 1.09 ± 0.021; in assay [3], 1.04 ± 0.057. The entries for the “TCF/Wnt firefly luciferase reporter signal” value in assay [4] and in assay [5] were 1.12 ± 0.064 and 1.15 ± 0.092, respectively.

As for `C=C1C2CC[C@@]3(C)[C@H](c4ccoc4)OC(=O)C[C@]13O[C@H]1CC(O)C(C)(C)C(CC(=O)OC)[C@@]21C` (stereo partly drawn) [3alpha-HYDROXY-3-DEOXYANGOLENSIC ACID METHYL ESTER], the cell viability in assay [1] stood at 1.01 ± 0.049; in assay [2] it was 0.943 ± 0.081; in assay [3] it was 1.02 ± 0.059. Further, the results for the “TCF/Wnt firefly luciferase reporter signal” value in assay [4] and in assay [5] were 1.05 ± 0.05 and 0.968 ± 0.06, respectively.

On to `CCn1cc(C(=O)O)c(=O)c2ccc(C)nc21`, for which the cell viability in assay [1] was 0.975 ± 0.16; in assay [2], 0.9905 ± 0.0078; in assay [3], 0.975 ± 0.016. The “TCF/Wnt firefly luciferase reporter signal” value in assay [4] was 1.07 ± 0.12; in assay [5], 1.02 ± 0.028.

As for `COc1cc([C@@H]2c3cc4c(cc3[C@@H](O[C@@H]3O[C@@H]5CO[C@@H](C)O[C@H]5[C@H](O)[C@H]3O)[C@H]3COC(=O)[C@H]23)OCO4)cc(OC)c1O`, the results for the cell viability in assay [1], in assay [2] and in assay [3] were 1.03 ± 0.028, 0.895 ± 0.12 and 1.03 ± 0.042, respectively. Also, the “TCF/Wnt firefly luciferase reporter signal” value in assay [4] turned out to be 0.815 ± 0.14; in assay [5], 0.879 ± 0.12.

Take `O=C(O)c1cc(O)c(=O)c2c(O)c(O)ccc2c1`: the cell viability is 1.02 ± 0.028 in assay [1], 1.04 ± 0.12 in assay [2] and 1.01 ± 0.035 in assay [3]. In addition, the “TCF/Wnt firefly luciferase reporter signal” value is 1.05 ± 0.035 in assay [4] and 1.02 ± 0.021 in assay [5].

Regarding `O=C(O)c1cc(=O)c2c(Cl)cc(Cl)cc2[nH]1`, the cell viability in assay [1] is 0.944 ± 0.12; in assay [2] it was 0.968 ± 0.059; in assay [3] it was 0.976 ± 0.091. For the same compound, the “TCF/Wnt firefly luciferase reporter signal” value in assay [4] came out at 0.835 ± 0.021; in assay [5] it was 0.911 ± 0.052.

As to `CC(=O)NCCc1ccc(O)cc1` [N-(p-Hydroxyphenyl)ethylacetamide], the cell viability in assay [1] was determined as 1.02 ± 0.04; in assay [2], 1.09 ± 0.057; in assay [3], 1.06 ± 0.021. The “TCF/Wnt firefly luciferase reporter signal” value in assay [4] came out at 0.99 ± 0.099; in assay [5], 1.14 ± 0.021.
